Compound activity (PubChem)
PriA SSB inh: blocks PriA binding to SSB C-terminal tail; inhibition, % at 33 µM; AlphaScreen SSBct-PriA binding, biotinylated peptide; actives 0.6% (n = 430,000); AID 1272365; in the data active = inhibition mostly above about 37%, no sharp cut-off; inactive = mostly below about 20%
Sa ugtP lethal: growth inhibition of S. aureus ugtP deletion strain. S. aureus RN4220 ugtP deletion, OD600 growth, 16 h. growth inhibition, % (test concentration not listed). actives 0.54% (n = 330,000); in the data active = growth inhibition above about 68%
RN4220 kill: kills Staphylococcus aureus RN4220; S. aureus RN4220 growth, OD600, 16 h; inhibition, % (no concentration beside the values); actives 0.33% (n = 330,000); in the data active = inhibition above about 85%
VHR inh abs: DUSP3 (human) phosphatase inhibition; actives 0.52% (n = 290,000); recombinant VHR phosphatase, pNPP absorbance; inhibition, % at 13.3 µM; in the data active = inhibition above about 50%
Target sequence (P51452 whole entry, looked up): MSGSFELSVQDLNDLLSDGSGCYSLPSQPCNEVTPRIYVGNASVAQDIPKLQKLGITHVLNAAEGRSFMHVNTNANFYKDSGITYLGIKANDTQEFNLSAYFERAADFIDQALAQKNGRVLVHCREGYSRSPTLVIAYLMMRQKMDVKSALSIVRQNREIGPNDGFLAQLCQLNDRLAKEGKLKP
CCHF vOTU inh-1: blocks the CCHF virus ovarian tumor domain protease; CCHFV vOTU protease, Pep-AMC fluorescence; inhibition, % at 11.5 µM; actives 0.55% (n = 370,000); AID 651958
CCHF vOTU inh-2: confirmation of CCHF virus vOTU protease inhibitors; Recombinant CCHFV vOTU, Pep-AMC fluorescence; inhibition, % at 11.5 µM; actives 17% (n = 1,900); shares compounds with CCHF vOTU inh-1; AID 686976
Hits are given with their value; i = inactive; nt = no result shown; ! = not confirmed by another sample. This is a sample that favours compounds with a hit; in the whole collection about 1.5% have one here. Rule as the data show it, unless noted: active = inhibition above about 30%; inactive = the rest.

SMILES	PriA SSB inh	Sa ugtP lethal	RN4220 kill	VHR inh abs	CCHF vOTU inh-1	CCHF vOTU inh-2
Cc1cc(NC(=O)c2cccc3ccccc23)n(-c2nc3c(cnn3-c3ccc(F)cc3)c(=O)[nH]2)n1	43	nt	nt	nt	nt	nt
O=C1/C(=N\S(=O)(=O)c2cccs2)C([n+]2ccccc2)=C([O-])c2ccccc21	nt	i	i	i	49	89
O=[N+]([O-])c1ccc2c(c1)NCCC2	i	nt	nt	nt	nt	nt
O=C(NCCn1ccn2nc(-c3ccco3)cc12)c1ccc(Cl)s1	i	nt	nt	nt	nt	nt
Cc1nnc(Nc2cccc(C(F)(F)F)c2)c2ccccc12	i	nt	nt	nt	nt	nt
CN(C)c1ccc(-c2ccc([C@H]3[C@@H]4C=CCC[C@@]4(C)C(=O)N3Cc3ccccc3)c(F)c2)cc1	i	nt	nt	i	i	nt
O=C(Nc1ccc2c(c1)OCO2)N1CCN(c2ccccc2)CC1	i	i	i	i	i	nt
COc1ccc(S(=O)(=O)NCC(c2ccco2)N2CCc3ccccc3C2)cc1 (stereo not given)	i	i	i	nt	34.9	i
Oc1ccccc1C(Nc1nccs1)c1ccc2cccnc2c1O (stereo not given)	66	i	i	i	i	nt
CC(C)(C)c1cc[n+](C2=C([O-])c3ccccc3C(=O)/C2=N\S(=O)(=O)c2cccs2)cc1	nt	i	i	i	77	70
O=C(COC(=O)c1ccc([N+](=O)[O-])s1)NC(=O)NCc1ccccc1	i	i	i	i	53	48
O=C(NC1(O)C(=O)c2ccccc2C1=O)c1c(Cl)cccc1Cl	i	i	i	i	62	i
COC(=O)C1CC(OC)CN1C(=O)Cc1cccc(OC)c1 (stereo not given)	i	nt	nt	nt	nt	nt
CCOc1ccc(NC(=S)Nc2ccc3nsnc3c2)cc1	i	i	i	i	118	92
CC(=O)Nc1ccc(C(=O)NCCNC(=O)COc2ccc(Cl)cc2Cl)cc1	i	nt	nt	nt	nt	nt
Cc1ccccc1OCC(=O)NN=Cc1ccc([N+](=O)[O-])o1	i	i	i	nt	nt	nt
Nc1c(O)cccc1C(=O)O	i	i	i	nt	30	i
O=C1Nc2cc(C(=O)NCC3CCCO3)ccc2S/C1=C/c1ccccc1F (stereo not given)	i	i	i	54	31	i
N#CC1=C2N=C(N)c3ccccc3N2C2=C(C(=O)CCC2)C1c1ccc(F)cc1 (stereo not given)	i	i	i	i	i	nt
C=CCSc1cccc2cccnc12	125.0	nt	nt	nt	nt	nt
CCN(CC)CCN(C(=O)c1ccc(C(=O)c2ccccc2)cc1)c1nc2ccc(OC)cc2s1	i	i	i	i	i	nt
O=C(Nc1cccs1)N(Cc1ccsc1)Cc1ccccn1	i	nt	nt	nt	nt	nt
O=C1N=c2ccccc2=C1c1[nH]c(=S)[nH]c1O	i	i	i	i	i	nt
O=C(Cc1ccccc1)Nc1cc(Cl)ccc1Sc1ccccc1	i	i	i	i	30	i
Cc1ccc(S(=O)(=O)NC2=C(N3CCN(c4ccccc4F)CC3)C(=O)c3ccccc3C2=O)cc1	i	nt	nt	i	53!	i
SMILES	PriA SSB inh	Sa ugtP lethal	RN4220 kill	VHR inh abs	CCHF vOTU inh-1	CCHF vOTU inh-2
CCn1c(SCC(=O)Nc2ccc(C(C)=O)cc2)nc2nc3c(cc2c1=O)CCCC3	i	i	i	i	i	nt
Cc1ccc(CC(=O)Nc2ccccc2-c2nc3ccccc3[nH]2)c(C)c1	i	nt	nt	nt	nt	nt
O=C(NC1CCCCC1)c1sccc1S(=O)(=O)N1CCN(c2ccccc2)CC1	i	nt	nt	nt	nt	nt
CC[n+]1c(/C=C/c2c[nH]c3ccccc23)ccc2cc(C)ccc21	i	97	96	i	34	i
O=S(=O)(NCCN1CCN(c2ccccc2F)CC1)c1ccc(F)c(Cl)c1	i	nt	nt	nt	nt	nt
O=c1c(SCc2ccccc2Cl)nccn1-c1ccc2c(c1)OCCO2	i	nt	nt	nt	nt	nt
CCCCC(CC)C(=O)Oc1ccc(O)c(C(C)(C)C)c1 (stereo not given)	i	nt	nt	i	31	i
CCOc1ccc(NC2=C(OC)C(=O)c3ccccc3C2=O)cc1	i	i	i	i	62	i
CN(C)S(=O)(=O)N1CCCN(S(=O)(=O)N(C)C)CC1	i	i	i	i	44.0	i
CCn1nc(/C=C/c2ccccc2)nc2c(=O)n(C)c(=O)nc1-2	i	98.9	97.6	nt	124.3	106.8
COc1ccc(NC2=NC(=S)N(c3ccccc3C)C23CCCCC3)cc1	i	i	i	i	i	nt
COc1ccc([C@@H]2CC=C(C(=O)O)[C@H](c3ccc(Br)cc3)N2S(=O)(=O)c2ccccc2C)cc1	i	i	i	nt	i	nt
O=C(Nc1nc(S(=O)(=O)Cc2ccccc2)ns1)c1cccnc1	i	nt	nt	nt	nt	nt
Cc1ccc(C)c(NC(=S)Nc2ncccc2C)c1	40	i	i	i	i	nt
COC(=O)c1ccc(NC(=O)C(=O)NCCC(O)C2CC2)cc1 (stereo not given)	i	nt	nt	nt	nt	nt
CN(C)c1ccc(NC(=O)COC(=O)c2cc(=O)c3ccccc3o2)cc1	i	i	i	i	35.4	i
Nc1ccc(-c2csc(Nc3cccnc3)n2)cc1	i	nt	nt	nt	nt	nt
O=C(NCCCn1ccnc1)c1noc2c1CCc1ccccc1-2	i	i	i	i	39	i
